Measurements: PubChem BioAssay (Tox21)
Records with an inconclusive call do not appear. Active and inactive are the calls of the source. Unless noted, calls follow the shape of the dose curve; as a rule, active = well fitted curve in the direction sought with a large enough effect in the repeat runs; inconclusive = weak or mixed curves; inactive = no such curve, though single readings can be large; an effect the other way counts as inactive or inconclusive.

Tests used:
[1] = biological target: Estrogen receptor (Homo sapiens) (UniProt P03372); test: qHTS assay to identify small molecule agonists of the estrogen receptor alpha (ER-alpha) signaling pathway in the presence of an antagonist (AID 1259383; calls by dose curve; also: top concentration of the series differs between compounds; nearly all actives have a fitted effect of over 15% in size)
Procedure, shortened: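 Using VM7Luc4E2 cells seeded 24hr before treatment, antagonist ICI-182,780 (10.0nM final) was added, followed by compounds at 15 concentrations. Plates incubated 22hr; ONE-Glo luminescence quantified reporter activity.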

[2] = qHTS assay to identify small molecule agonists of the estrogen receptor alpha (ER-alpha) signaling pathway in the presence of an antagonist - cell viability counter screen (AID 1259386);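 also: series mostly up to about 92 µM; cells exposed to compounds for 22 h at 37 °C before the viability read; nearly all actives have a fitted effect of over 30% in size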
Procedure, shortened: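 ICI-182,780 at 10.0nM final accompanies the compound titration (15 concentrations, 22hr, 37C) on VM7Luc4E2 cells. The CellTiter-Fluor fluorescence readout runs in the same wells as the luciferase assay.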

[3] = biological target: Progesterone receptor (Homo sapiens) (UniProt P06401); test: qHTS assay to identify small molecule agonists of the progesterone receptor (PR) signaling pathway (AID 1346784; calls by dose curve; also: nearly all actives have a fitted effect of over 30% in size)
Procedure, shortened: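 Seed PR-UAS-bla HEK 293T cells (2% charcoal-stripped FBS), incubate 6 hr at 37C; add compounds in DMSO, 16 hr at 37C; add LiveBLAzer B/G substrate, 2 hr RT; read fluorescence intensity.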

[4] = biological target: Progesterone receptor (Homo sapiens) (UniProt P06401); test: qHTS assay to identify small molecule antagonists of the progesterone receptor (PR) signaling pathway (AID 1346795; active = well fitted inhibition curve with a large enough effect in the signal ratio in the repeat runs, not every such curve was filed as active; the % refers to the signal ratio)
Procedure, shortened: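 Screening used a GripTite HEK293T line with PR-responsive UAS-beta-lactamase. Cells were challenged with compound in the presence of 1 nM R5020 final for 16 hr at 37C; B/G FRET substrate, 2 hr room temperature, fluorescence.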

[5] = qHTS assay to identify small molecule agonists of the progesterone receptor (PR) signaling pathway - cell viability counter screen (AID 1346799; calls by dose curve; also: nearly all actives have a fitted effect of over 45% in size)
Procedure, shortened: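 Using the same plates as the PR reporter screen, HEK293T PR-UAS-bla cells received compounds for 16 hr at 37C and were then lysed with CellTiter-Glo; luminescence was read 30 min later at room temperature.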

[6] = qHTS assay to identify small molecule antagonists of the TGF-beta/Smad signaling pathway - cell viability counter screen (AID 1346824); also: nearly all actives have a fitted effect of over 50% in size
Procedure, shortened: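 SBE-bla HEK 293T cells were plated overnight at 37 C, then given compounds in DMSO plus TGF-beta1 (added as 0.25 ng/mL solution) for 5 hr. After the bla read, CellTiter-Glo was added to the same wells and luminescence read after 30 min at room temperature.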

[7] = qHTS assay to identify small molecule agonists of the TGF-beta/Smad signaling pathway - cell viability counter screen (AID 1346829); also: top concentration of the series differs between compounds; nearly all actives have a fitted effect of over 45% in size
Procedure, shortened: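 Tox21 qHTS format: SBE-bla HEK 293T cells treated with DMSO-dissolved compounds for 5 hr; CellTiter-Glo luminescence after 30 min at room temperature.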

[8] = qHTS assay to identify small molecule agonists of the TGF-beta/Smad signaling pathway (AID 1346859; active = well fitted activation curve with a large enough effect in the signal ratio in the repeat runs, not every such curve was filed as active; the % refers to the signal ratio; also: series mostly up to about 77 µM)
Procedure, shortened: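 Beta-lactamase reporter activity downstream of Smad binding elements was measured in stably transfected HEK 293T cells; compounds were incubated for 5 hr, substrate for 2 hr at room temperature.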

[9] = biological target: Thyrotropin-releasing hormone receptor (Homo sapiens) (UniProt P34981); test: qHTS assay to identify small molecule antagonists of the thyrotropin-releasing hormone receptor (TRHR) signaling pathway (AID 1346877; active = well fitted inhibition curve with a large enough effect in the repeat runs, not every such curve was filed as active; also: series mostly up to about 51 µM)
Procedure, shortened: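 Screening used HEK293 cells engineered with TRHR, with a brief 5 min room-temperature compound exposure preceding addition of TRH to 1 nM. The read-out was kinetic calcium-dye fluorescence, concentration-response from 15 doses in triplicate.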

[10] = biological target: Thyrotropin-releasing hormone receptor (Homo sapiens) (UniProt P34981); test: qHTS assay to identify small molecule agonists of the thyrotropin-releasing hormone receptor (TRHR) signaling pathway (AID 1346891; calls by dose curve;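 also: HEK293 cells expressing TRHR with calcium dye readout; series mostly up to about 58 µM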)
Procedure, shortened: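 Overnight-plated (18 h, 37 °C, 5% CO2) TRHR-Hek293 cells; 2 h calcium dye at 37 °C; compound in DMSO; 3-min kinetic fluorescence read.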

[11] = Human pregnane X receptor (PXR) small molecule agonists, qHTS cell viability counter screen (AID 1346977); also: nearly all actives have a fitted effect of over 50% in size
Procedure, shortened: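 After a 5hr pre-incubation, PXR-Luc HepG2 cells received compounds plus positive control in DMSO and were kept 24hr at 37C. Cell viability was quantified by fluorescence from CellTiter-Fluor added for the final hour.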

[12] = Caspase-3/7 induction in HepG2 cells by small molecules, qHTS assay (AID 1346978); also: nearly all actives have a fitted effect of over 15% in size
Procedure, shortened: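 Wild-type HepG2 cells (2,000/well) were settled 5 h at 37 C, 5% CO2, then exposed to compounds in DMSO for 17 h. Caspase-3/7 activity was read by luminescence 30 min after adding Caspase-Glo 3/7 reagent at room temperature.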

[13] = Caspase-3/7 induction in CHO-K1 cells by small molecules, qHTS cell viability counter screen (AID 1346979); also: nearly all actives have a fitted effect of over 35% in size
Procedure, shortened: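 Multiplexed with Caspase-Glo 3/7 in CHO-K1 cells, this counter screen added CellTiter-Fluor after 16hr of compound exposure and recorded fluorescence 1hr later.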

[14] = Caspase-3/7 induction in CHO-K1 cells by small molecules, qHTS assay (AID 1346980); also: nearly all actives have a fitted effect of over 15% in size
Procedure, shortened: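 Wild-type cells were seeded at 1,500 per well and settled 5 hr at 37 C, 5% CO2, then exposed to DMSO-dissolved compounds for 17 hr. Caspase-Glo 3/7 reagent was added, and luminescence was read after 30min at room temperature.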

[15] = Caspase-3/7 induction in HepG2 cells by small molecules, qHTS cell viability counter screen (AID 1346981); also: series mostly up to about 92 µM; nearly all actives have a fitted effect of over 30% in size
Procedure, shortened: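 Multiplexed with the caspase-3/7 assay: HepG2 cells, 16 hr compound treatment, CellTiter-Fluor viability detection by fluorescence.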

[16] = biological target: Nuclear receptor subfamily 1 group I member 2 (Homo sapiens) (UniProt O75469); test: Human pregnane X receptor (PXR) small molecule agonists, qHTS assay (AID 1346982); also: nearly all actives have a fitted effect of over 35% in size
Procedure, shortened: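 We seeded PXR-Luc HepG2 cells in assay medium containing 5% charcoal-stripped FBS, added compounds 5 hr later, incubated 24 hr, and read luminescence with ONE-Glo reagent.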

[17] = qHTS assay to identify small molecule antagonists of the progesterone receptor (PR) signaling pathway - cell viability counter screen (AID 1346798); also: series mostly up to about 92 µM; nearly all actives have a fitted effect of over 50% in size
Procedure, shortened: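 Measures cytotoxicity in parallel with the PR antagonist reporter read: HEK293T PR-UAS-bla cells get compound and R5020 for 16 hr, and remaining viable cells are quantified by CellTiter-Glo luminescence.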

[18] = biological target: Nuclear receptor subfamily 1 group I member 2 (Rattus norvegicus) (UniProt Q9R1A7); test: Rat pregnane X receptor (rPXR) activation by small molecules, qHTS assay (AID 1346983); settings: rPXR luciferase reporter cells, One-Glo luminescence, 24 h; max activation: hits give high values; also: nearly all actives have a fitted effect of over 20% in size
Procedure, shortened: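 Cell-based rPXR luciferase reporter assay, 2,000 cells per well, rested 5hr at 37 C before compound addition in DMSO, then 24 hr at 37 C. One-Glo reagent was added and luminescence read after 30 min at room temperature.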

[19] = qHTS assay to identify small molecule agonists or antagonists of the thyroid stimulating hormone receptor (TSHR) signaling pathway - wild type cell line counter screen (AID 1259384; calls by dose curve)
Procedure, shortened: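 Wild-type HEK293 cells were plated 18 h at 37 C/5% CO2, pin-dosed with compound plus Ro20-1724 medium, held 30 min at room temperature, then given cAMP-d2 and anti-cAMP-cryptate; fluorescence was read after 1 h. Fifteen concentrations, triplicate.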

[20] = biological target: Thyrotropin receptor (Homo sapiens) (UniProt P16473); test: qHTS assay to identify small molecule antagonists of the thyroid stimulating hormone receptor (TSHR) signaling pathway (AID 1259385; calls by dose curve; also: nearly all actives have a fitted effect of over 20% in size)
Procedure, shortened: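 TSHR-HEK293 cells were plated and held 18 h at 37C/5% CO2, then given compound plus Ro20-1724 and stimulated with TSH at 1.5 ng/mL final. After 30 min at room temperature, cAMP was detected with cAMP-d2/anti-cAMP-cryptate (1 h) by fluorescence.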
% is scaled to controls: 0 for no effect and ±100 for the full control effect.

Chain of Thyrotropin-releasing hormone receptor (Homo sapiens) (P34981 whole entry, looked up): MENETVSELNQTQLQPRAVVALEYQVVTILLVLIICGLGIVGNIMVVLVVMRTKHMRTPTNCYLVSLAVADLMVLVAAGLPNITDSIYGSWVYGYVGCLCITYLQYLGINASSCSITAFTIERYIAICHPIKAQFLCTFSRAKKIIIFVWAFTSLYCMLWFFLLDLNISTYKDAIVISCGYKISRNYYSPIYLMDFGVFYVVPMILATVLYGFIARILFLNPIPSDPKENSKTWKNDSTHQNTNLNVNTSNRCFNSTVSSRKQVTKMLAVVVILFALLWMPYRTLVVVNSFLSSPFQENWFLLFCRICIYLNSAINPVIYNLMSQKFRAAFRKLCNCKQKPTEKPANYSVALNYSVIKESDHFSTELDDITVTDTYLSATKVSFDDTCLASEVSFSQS
Chain of Progesterone receptor (Homo sapiens) (P06401 whole entry, looked up): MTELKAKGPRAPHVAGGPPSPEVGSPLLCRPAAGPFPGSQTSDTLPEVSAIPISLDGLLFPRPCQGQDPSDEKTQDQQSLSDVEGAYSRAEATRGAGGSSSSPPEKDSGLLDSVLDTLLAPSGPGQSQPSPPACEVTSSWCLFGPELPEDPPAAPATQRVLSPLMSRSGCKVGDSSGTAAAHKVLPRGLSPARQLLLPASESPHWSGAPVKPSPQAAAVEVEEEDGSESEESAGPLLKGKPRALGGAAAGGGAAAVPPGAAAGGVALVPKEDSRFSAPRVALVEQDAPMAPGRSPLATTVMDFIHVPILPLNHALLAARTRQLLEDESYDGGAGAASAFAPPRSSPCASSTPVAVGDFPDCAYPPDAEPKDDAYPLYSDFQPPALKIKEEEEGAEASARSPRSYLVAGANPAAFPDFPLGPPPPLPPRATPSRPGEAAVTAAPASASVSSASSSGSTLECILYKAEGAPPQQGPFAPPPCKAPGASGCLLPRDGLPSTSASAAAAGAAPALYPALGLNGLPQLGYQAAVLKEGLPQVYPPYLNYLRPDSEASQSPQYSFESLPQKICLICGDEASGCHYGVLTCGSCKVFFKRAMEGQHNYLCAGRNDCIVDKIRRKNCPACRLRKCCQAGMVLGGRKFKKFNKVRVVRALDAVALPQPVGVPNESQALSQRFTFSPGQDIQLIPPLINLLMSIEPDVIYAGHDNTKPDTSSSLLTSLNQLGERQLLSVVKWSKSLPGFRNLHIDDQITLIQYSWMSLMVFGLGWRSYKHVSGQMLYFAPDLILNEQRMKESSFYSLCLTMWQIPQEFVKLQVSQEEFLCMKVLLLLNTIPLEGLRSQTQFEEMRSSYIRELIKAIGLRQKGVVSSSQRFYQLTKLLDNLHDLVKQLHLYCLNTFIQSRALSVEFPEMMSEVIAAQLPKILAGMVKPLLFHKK
Chain of Nuclear receptor subfamily 1 group I member 2 (Homo sapiens) (O75469 whole entry, looked up): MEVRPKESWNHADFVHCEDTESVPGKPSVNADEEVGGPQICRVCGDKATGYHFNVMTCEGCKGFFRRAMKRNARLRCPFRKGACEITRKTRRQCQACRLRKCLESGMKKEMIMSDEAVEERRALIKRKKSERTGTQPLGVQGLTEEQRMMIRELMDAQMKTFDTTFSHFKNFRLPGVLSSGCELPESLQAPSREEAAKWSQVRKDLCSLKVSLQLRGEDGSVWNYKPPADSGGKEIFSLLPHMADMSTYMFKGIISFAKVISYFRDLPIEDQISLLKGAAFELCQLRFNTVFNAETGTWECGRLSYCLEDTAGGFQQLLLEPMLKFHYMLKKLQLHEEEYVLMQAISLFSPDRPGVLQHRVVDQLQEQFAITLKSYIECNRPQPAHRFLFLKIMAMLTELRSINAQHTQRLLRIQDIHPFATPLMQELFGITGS
Chain of Estrogen receptor (Homo sapiens) (P03372 whole entry, looked up): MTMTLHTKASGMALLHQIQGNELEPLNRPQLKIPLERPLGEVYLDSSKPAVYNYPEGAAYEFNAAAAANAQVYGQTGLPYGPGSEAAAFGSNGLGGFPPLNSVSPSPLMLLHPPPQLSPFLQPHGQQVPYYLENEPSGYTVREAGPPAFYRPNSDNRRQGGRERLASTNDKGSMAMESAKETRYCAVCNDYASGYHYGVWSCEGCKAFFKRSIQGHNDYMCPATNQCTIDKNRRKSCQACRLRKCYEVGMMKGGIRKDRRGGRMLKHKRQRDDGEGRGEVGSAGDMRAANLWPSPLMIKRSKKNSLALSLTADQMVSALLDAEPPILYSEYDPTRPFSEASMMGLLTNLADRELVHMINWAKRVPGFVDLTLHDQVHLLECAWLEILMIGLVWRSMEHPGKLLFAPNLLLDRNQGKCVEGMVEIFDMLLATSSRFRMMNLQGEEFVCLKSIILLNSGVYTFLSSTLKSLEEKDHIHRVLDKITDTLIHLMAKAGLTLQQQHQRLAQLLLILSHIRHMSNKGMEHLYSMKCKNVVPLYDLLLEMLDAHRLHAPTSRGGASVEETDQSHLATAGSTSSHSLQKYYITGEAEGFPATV
Chain of Nuclear receptor subfamily 1 group I member 2 (Rattus norvegicus) (Q9R1A7 whole entry, looked up): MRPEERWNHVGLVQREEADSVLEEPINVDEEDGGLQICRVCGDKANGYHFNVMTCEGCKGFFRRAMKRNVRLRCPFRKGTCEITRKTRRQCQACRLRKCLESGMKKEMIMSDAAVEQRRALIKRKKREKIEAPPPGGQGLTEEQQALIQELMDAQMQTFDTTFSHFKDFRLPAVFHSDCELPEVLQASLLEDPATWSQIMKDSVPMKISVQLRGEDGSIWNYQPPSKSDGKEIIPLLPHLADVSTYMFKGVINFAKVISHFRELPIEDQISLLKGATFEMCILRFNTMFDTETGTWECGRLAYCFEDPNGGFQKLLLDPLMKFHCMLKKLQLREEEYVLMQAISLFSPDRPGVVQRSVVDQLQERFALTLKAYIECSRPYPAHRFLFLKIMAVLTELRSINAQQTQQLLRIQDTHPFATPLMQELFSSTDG
Chain of Thyrotropin receptor (Homo sapiens) (P16473 whole entry, looked up): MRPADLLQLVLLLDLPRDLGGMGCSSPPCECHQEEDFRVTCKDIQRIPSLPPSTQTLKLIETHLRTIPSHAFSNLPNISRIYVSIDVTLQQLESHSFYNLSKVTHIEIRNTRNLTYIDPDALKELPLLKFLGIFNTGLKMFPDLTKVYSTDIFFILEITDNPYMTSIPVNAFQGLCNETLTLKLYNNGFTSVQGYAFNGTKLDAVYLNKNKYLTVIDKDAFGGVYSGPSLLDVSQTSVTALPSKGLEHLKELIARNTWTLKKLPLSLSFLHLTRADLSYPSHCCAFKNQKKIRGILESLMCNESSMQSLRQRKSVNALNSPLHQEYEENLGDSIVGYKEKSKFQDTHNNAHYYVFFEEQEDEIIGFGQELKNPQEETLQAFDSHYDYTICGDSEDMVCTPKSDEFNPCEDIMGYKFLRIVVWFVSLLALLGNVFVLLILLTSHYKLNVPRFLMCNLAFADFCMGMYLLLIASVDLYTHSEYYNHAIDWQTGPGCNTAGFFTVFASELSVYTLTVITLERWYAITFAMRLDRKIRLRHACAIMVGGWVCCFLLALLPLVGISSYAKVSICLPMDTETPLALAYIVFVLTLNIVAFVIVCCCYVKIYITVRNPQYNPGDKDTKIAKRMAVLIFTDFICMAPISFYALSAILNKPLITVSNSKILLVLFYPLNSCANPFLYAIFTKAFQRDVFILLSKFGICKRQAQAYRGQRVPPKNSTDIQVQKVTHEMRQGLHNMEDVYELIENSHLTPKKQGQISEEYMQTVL

C=CCOCC(O)CCl (stereo not drawn)
inactive: outcome [1] | Potency [2] | Potency [3] | Potency [4] | Potency [5] | outcome [6] | outcome [7] | outcome [8] | outcome [9] | outcome [10] | Potency [11] | outcome [12] | Potency [13] | outcome [14] | Potency [15] | Potency [16]

CC(C)C(=O)Nc1cccc(C(F)(F)F)c1
inactive: outcome [1] | Potency [2] | Potency [3] | Potency [4] | Potency [17] | Potency [5] | outcome [6] | outcome [7] | outcome [8] | outcome [9] | outcome [10] | Potency [11] | outcome [12] | outcome [14] | Potency [15] | Potency [16]

CCCCCCCCCCCCC1CO1 (stereo not drawn)
inactive: outcome [1] | Potency [2] | Potency [4] | Potency [17] | outcome [6] | outcome [7] | outcome [9] | outcome [10] | Potency [11] | outcome [12] | Potency [13] | outcome [14] | Potency [15] | Potency [16]

CC(=O)Nc1ccc(C)cc1
inactive: outcome [1] | Potency [2] | Potency [3] | Potency [4] | Potency [17] | Potency [5] | outcome [6] | outcome [7] | outcome [8] | outcome [9] | outcome [10] | Potency [11] | outcome [12] | Potency [13] | outcome [14] | Potency [16]

O=S1(=O)CCCC1
inactive: outcome [1] | Potency [2] | Potency [3] | Potency [17] | Potency [5] | outcome [6] | outcome [7] | outcome [8] | outcome [9] | outcome [10] | Potency [11] | outcome [12] | Potency [13] | Potency [15] | Potency [16]

OC(CCN1CCCCC1)(c1ccccc1)c1ccccc1
inactive: outcome [1] | Potency [4] | Potency [17] | Potency [5] | outcome [6] | outcome [7] | outcome [8] | outcome [9] | outcome [10] | outcome [12] | Potency [13] | Potency [15] | Potency [16] | max activation [18] -1.14%

CCC(=O)c1ccc(O)cc1
inactive: outcome [1] | Potency [2] | Potency [3] | Potency [4] | Potency [17] | Potency [5] | outcome [6] | outcome [7] | outcome [8] | outcome [9] | outcome [10] | Potency [11] | outcome [12] | Potency [16]

Nc1ccc(/C=C/c2ccc(N)cc2S(=O)(=O)O)c(S(=O)(=O)O)c1
inactive: activation [1] 0.0248% [at 0.349 µM] | activity change, negative = cytotoxicity [2] 0.0708% [at 0.349 µM] | activation [3] 0.0887% [at 0.349 µM] | activity change, negative = inhibition [4] 3.92% [at 0.348 µM] | activity change, negative = cytotoxicity [17] 0.087% [at 0.348 µM] | activity change, negative = cytotoxicity [5] -4.84% [at 0.349 µM] | viability change, negative = cytotoxic [6] -0.698% [at 0.29 µM] | activity change, negative = cytotoxicity [7] 12.6% [at 0.29 µM] | activation [8] 1.21% [at 0.29 µM] | activity, negative = inhibition [9] -5.44% [at 0.194 µM] | activation [10] 0.0703% [at 0.218 µM] | activity change, negative = cytotoxicity [11] 11% [at 0.349 µM] | caspase activation [12] 0.454% [at 0.349 µM] | activity change, negative = cytotoxicity [13] 8.5% [at 0.349 µM] | caspase-3/7 activation [14] -0.823% [at 0.349 µM] | activity change, negative = cytotoxicity [15] 1.29% [at 0.349 µM] | activation [16] -2.19% [at 0.349 µM] | max activation [18] -1.81%

O=C(c1ccc2c(c1)C(=O)OC2=O)c1ccc2c(c1)C(=O)OC2=O
inactive: outcome [19] | outcome [20] | Potency [2] | Potency [3] | Potency [4] | Potency [17] | Potency [5] | outcome [6] | outcome [7] | outcome [8] | outcome [9] | outcome [10] | Potency [11] | outcome [12] | Potency [13] | outcome [14] | Potency [15] | Potency [16]

Cc1ccccc1OCC1CO1 (stereo not drawn)
inactive: outcome [1] | Potency [2] | Potency [3] | Potency [4] | Potency [17] | Potency [5] | outcome [6] | outcome [7] | outcome [8] | outcome [9] | outcome [10] | Potency [11] | outcome [12] | Potency [13] | outcome [14] | Potency [15] | Potency [16]

CCC(CO)CO
inactive: outcome [1] | Potency [2] | Potency [3] | Potency [4] | Potency [17] | Potency [5] | outcome [6] | outcome [7] | outcome [9] | outcome [10] | Potency [11] | outcome [12] | Potency [15] | Potency [16]

O=[Si]=O
inactive: outcome [1] | Potency [2] | Potency [3] | Potency [4] | Potency [17] | Potency [5] | outcome [6] | outcome [7] | outcome [9] | outcome [10] | Potency [11] | outcome [12] | Potency [13] | outcome [14] | Potency [16]

CC(=O)N(CC(O)CO)c1c(I)c(C(=O)NCC(O)CO)c(I)c(C(=O)NCC(O)CO)c1I (stereo not drawn)
inactive: outcome [1] | Potency [2] | Potency [3] | Potency [4] | Potency [5] | outcome [6] | outcome [7] | Potency [11] | outcome [12] | outcome [14] | Potency [16] | max activation [18] -0.214%

COc1cc2c(Nc3ccc(Br)cc3F)ncnc2cc1OCC1CCN(C)CC1
inactive: outcome [1] | Potency [2] | Potency [3] | Potency [4] | Potency [5] | outcome [6] | outcome [7] | outcome [8] | Potency [11] | outcome [12] | Potency [13] | outcome [14] | Potency [15] | Potency [16] | max activation [18] -20.7%

Cc1ccc(C(=O)C(=O)O)cc1C
inactive: outcome [1] | Potency [2] | Potency [3] | Potency [4] | Potency [17] | Potency [5] | outcome [6] | outcome [7] | Potency [11] | outcome [12] | Potency [13] | outcome [14] | Potency [15] | Potency [16]
